PubChem BioAssay (Tox21)
Inconclusive results are not listed. A call without a number means that no potency is given here. Active and inactive are the calls of the source. Calls come from the whole dose curve; as a rule, active = well fitted inhibition curve with a large enough effect in the repeat runs; inconclusive = weak or mixed curves; inactive = no such curve, though single readings can be large or run the other way.

target: Cytochrome P450 3A4 (Homo sapiens) (UniProt P08684); test: Cytochrome P450 Family 3 Subfamily A Member 4 (CYP3A4) small molecule antagonists: luciferase reporter qHTS assay (AID 1671201); conditions: P450-Glo CYP3A4 enzyme, luciferin luminescence, 1 h; series mostly up to 115 µM; note: nearly all actives have a fitted effect of over 50% in size
Summary of the method: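 Setup: enzyme-substrate mix, compound pin transfer, 10 min RT. Reaction: NADPH regeneration solution, 1 h RT. Readout: detection reagent stops turnover, luminescence measured after 20 min, expressed in relative luminescence units.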
Potency is the fitted concentration of half-maximal effect.

Chain of Cytochrome P450 3A4 (Homo sapiens) (P08684 whole entry, looked up): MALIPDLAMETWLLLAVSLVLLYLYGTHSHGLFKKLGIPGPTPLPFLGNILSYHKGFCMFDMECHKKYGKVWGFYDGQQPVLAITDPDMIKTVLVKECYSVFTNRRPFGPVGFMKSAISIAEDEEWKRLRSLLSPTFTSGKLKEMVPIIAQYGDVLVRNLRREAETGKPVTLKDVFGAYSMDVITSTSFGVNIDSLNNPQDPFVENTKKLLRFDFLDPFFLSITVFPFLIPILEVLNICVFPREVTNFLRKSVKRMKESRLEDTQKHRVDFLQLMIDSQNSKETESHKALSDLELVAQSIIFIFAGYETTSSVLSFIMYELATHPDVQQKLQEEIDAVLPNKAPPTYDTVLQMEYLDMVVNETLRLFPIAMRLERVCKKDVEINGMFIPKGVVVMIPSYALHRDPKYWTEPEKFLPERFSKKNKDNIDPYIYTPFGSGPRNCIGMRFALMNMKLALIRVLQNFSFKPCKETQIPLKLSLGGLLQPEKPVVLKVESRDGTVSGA

Compound | Potency
O=C(O)C[C@H](NC(=O)OCc1ccccc1)C(=O)O | inactive
CC1(C)S[C@@H]2[C@H](NC(=O)C(c3ccccc3)S(=O)(=O)O)C(=O)N2[C@H]1C(=O)O (stereo not given in full) | inactive
COC(=O)CS | inactive
Nc1ccc(N=Nc2ccccc2)c(N)c1 | 11 µM (active)
C[C@]12CC[C@@H]3c4ccc(O)cc4CC[C@H]3[C@@H]1CC[C@@H]2OC(=O)CCC1CCCC1 | inactive
